ABCB6 inh 2 – blocks the human ABCB6 transporter | K562-ABCB6 porphyrin accumulation, flow cytometry, 1 h; stronger effect = lower value | actives 0.19% (n = 360,000) | Q9NP58 | fluorescence ratio to DMSO, % at 10 µM | AID 602162;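 active = fluorescence ratio to DMSO below 75%, the collection mean minus 3 SD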;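 note: signal is porphyrin accumulated inside mitochondria; 100% equals median channel fluorescence of DMSO control wells; lower ratio means ABCB6 inhibition with less porphyrin fluorescence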
Target sequence (Q9NP58 whole entry, looked up): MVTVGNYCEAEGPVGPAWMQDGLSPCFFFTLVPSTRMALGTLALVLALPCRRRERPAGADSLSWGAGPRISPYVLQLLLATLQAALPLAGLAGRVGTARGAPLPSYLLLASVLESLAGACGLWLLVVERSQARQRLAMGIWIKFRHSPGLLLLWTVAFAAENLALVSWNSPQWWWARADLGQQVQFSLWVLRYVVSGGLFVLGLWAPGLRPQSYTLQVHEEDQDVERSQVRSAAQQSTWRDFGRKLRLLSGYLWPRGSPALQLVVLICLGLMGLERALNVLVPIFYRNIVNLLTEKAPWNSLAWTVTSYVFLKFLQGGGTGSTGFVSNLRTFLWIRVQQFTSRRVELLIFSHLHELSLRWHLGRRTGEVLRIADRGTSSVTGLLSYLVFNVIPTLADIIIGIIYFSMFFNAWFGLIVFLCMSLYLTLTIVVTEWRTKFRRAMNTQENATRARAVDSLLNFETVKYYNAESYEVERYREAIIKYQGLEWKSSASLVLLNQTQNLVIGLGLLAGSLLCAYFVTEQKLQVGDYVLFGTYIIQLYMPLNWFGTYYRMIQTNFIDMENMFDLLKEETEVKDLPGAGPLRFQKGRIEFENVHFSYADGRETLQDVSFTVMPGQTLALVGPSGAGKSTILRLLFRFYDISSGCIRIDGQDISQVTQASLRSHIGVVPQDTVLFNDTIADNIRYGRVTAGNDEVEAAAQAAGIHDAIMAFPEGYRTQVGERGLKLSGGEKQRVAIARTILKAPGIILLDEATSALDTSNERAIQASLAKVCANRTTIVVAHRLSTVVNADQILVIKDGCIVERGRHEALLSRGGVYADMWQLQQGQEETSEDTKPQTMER
GSIS activator – primary screen for activators of insulin secretion dependent on glucose, INS-1E cells, GLuc reporter luminescence. INS-1E GLuc reporter insulin secretion, 2-3 h. actives 0.61% (n = 370,000). activation, % at 16.6 µM;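 active = lowest replicate activation of at least 40%, so every replicate reaches that level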;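 note: 0% = median of neutral control wells and 100% = median of IBMX positive control wells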
CendR NRP1 mod – NRP-1/CendR interaction modulation; O14786; FAM-RPARPAR peptide binding to NRP-1, fluorescence polarization; inhibition, % at 25 µM; actives 0.85% (n = 360,000); AID 602438;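 active = inhibition or corrected inhibition above about 18%, plus a signal ratio from 0.5 to 1.5, limit read from the data, passing the limit was not always enough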
ARNT TACC3 PPI – ARNT/TACC3 interaction disruption; Q9Y6A5; AlphaScreen His-ARNT PAS-B/GST-TACC3 binding, luminescence; TACC3 fragment carries E629A point mutation; inhibition, % at 9.99 µM; actives 0.66% (n = 390,000);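 active = mean inhibition of replicates at least 50% and at least half of replicates each reaching 50%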;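 note: 0% = complete ARNT plus TACC3 wells and 100% = ARNT alone without TACC3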
iPSC survival up – enhancers of human iPSC single-cell survival. actives 0.044% (n = 360,000). survival enhancement, % at 20 µM. AID 602274. hiPSC single-cell survival, ATPlite luminescence; 100% = ROCK inhibitor wells, 0% = DMSO; in the data active = survival enhancement above about 18%;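 note: cells exposed to compounds for 16 hours before the ATP read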
* marks the source's active call; other numbers are inactive results; nt = no result shown. Shown are actives, neighbours in structure and some others; about 1.8% of the full set was active somewhere.

SMILES	ABCB6 inh 2	GSIS activator	CendR NRP1 mod	ARNT TACC3 PPI	iPSC survival up
Cc1ccc(C(=O)c2sc3c(c2N)c(=O)[nH]c(=O)n3CCc2ccccc2)cc1	103	25	-2	-4	2
CCOc1ccccc1NC(=O)c1cccc(S(=O)(=O)N(Cc2ccccc2)c2ccccc2OC)c1	100	nt	30*	-2	3
O=C(C[C@H]1C[C@@H]2c3cc(NC(=O)C4CCC4)ccc3O[C@@H]2[C@@H](CO)O1)NCCc1ccccc1	nt	-8	nt	6	nt
COc1ccc(S(=O)(=O)N(C)C[C@@H]2Oc3ccc(NC(=O)Nc4ccc5c(c4)OCO5)cc3CC(=O)N([C@H](C)CO)C[C@@H]2C)cc1	nt	-18	nt	0	nt
COc1ccc(S(=O)(=O)Nc2ccc3c(c2)C(=O)N([C@H](C)CO)C[C@H](C)[C@@H](CN(C)S(=O)(=O)c2ccc(OC)cc2)OCCCC[C@H](C)O3)cc1	nt	12	nt	-14	nt
COc1cnc(N(C)C)nc1Sc1ccc(Cl)cc1	92	nt	12	-6	1
O=C(/C=C\c1cn(-c2ccccc2)nc1-c1ccccc1)Nc1nccs1	97	47*	3	-3	0
O=C(CCCC(=O)c1ccccc1)NCc1ccccc1	102	40*	9	-11	1
CCOC(=O)c1ccc2c(c1)sc(=NC(=O)c1ccco1)n2CCOC	96	65*	-18	-4	-1
O=C(N/N=C/c1cccc2ccccc12)c1ccncc1	105	-5	5	5	-1
CCOC(=O)c1cc(-c2ccccc2)sc1NC(=S)Nc1cccc(C)n1	95	nt	43*	-4	3
Cc1ccccc1-c1nc(NCC2CC2)nc2ccsc12	93	-2	-7	nt	-2
COc1ccc(/C=C2\SC(=O)N(CCNC(=O)Cn3[nH]c(=O)c4ccccc4c3=O)C2=O)cc1	94	1	29*	-5	2
COc1cc(NS(=O)(=O)c2ccc(N/C=C(\C#N)c3nc4cc(Cl)ccc4o3)cc2)nc(OC)n1	55*	nt	-28	-5	2
COc1ccc2c3c([nH]c2c1)[C@@H](CO)N(C(=O)c1cccc(F)c1)CC31CN(C(=O)c2ccccc2)C1	nt	3	nt	nt	nt
Cc1cc2[nH]c(=O)c(=O)[nH]c2cc1S(=O)(=O)NC1CCCCC1C (stereo not given)	102	nt	-14	-17	2
Cc1ncc(CSc2nccc(=O)[nH]2)c(CO)c1O	81	81*	16	-1	0
COC(=O)c1ccccc1S(=O)(=O)N1CCC(C(=O)OCc2ccc([N+](=O)[O-])cc2)CC1	92	7	25*	1	0
CS(=O)(=O)c1cnc(-c2ccccc2)nc1Oc1ccc(Cl)cc1	102	nt	23*	-10	-1
Cc1cc(NC(=O)CSc2nnnn2-c2ccc(C)c(C)c2)no1	96	4	8	nt	0
CCOc1nc(NC(=O)NS(=O)(=O)c2cccc(Cl)c2)nc(-c2ccccc2)n1	100	71*	-5	-18	-1
CC(C)C1=C2CCCCC2NC(=O)N1 (stereo not given)	101	23	28*	-1	1
CCOc1ncnc2c1oc1nc(CC(C)C)c3c(c12)CC(C)(C)OC3	96	10	0	0	0
COc1ccc(C=Nc2cccnc2N)cc1	101	nt	8	28*	0
O=C1Nc2cnc(Cl)nc2Nc2ccccc21	95	87*	-5	nt	0
SMILES	ABCB6 inh 2	GSIS activator	CendR NRP1 mod	ARNT TACC3 PPI	iPSC survival up
C[C@@H]1CN([C@H](C)CO)C(=O)CCCn2nncc2CO[C@H]1CN(C)S(=O)(=O)c1ccccc1C#N	nt	10	nt	nt	nt
COc1ccc([C@H]2Cc3cc(O)cc(O)c3C(=O)O2)cc1O	99	2	-12	14	-5
COc1ccc(CNC(=O)C[C@H]2CC[C@H](NC(=O)c3cccc(F)c3)[C@@H](CO)O2)cc1	nt	-2	nt	29	nt
C[C@H](CO)N1C[C@H](C)[C@@H](CN(C)Cc2ccc(-c3ccccc3)cc2)Oc2ccc(NS(=O)(=O)c3ccc(F)cc3)cc2CC1=O	nt	-9	nt	nt	nt
CCN(CC)CCNC(=S)Nc1ccc2nc(N3CCN(CC)CC3)cc(C)c2c1	102	48*	12	14	-1
CCCn1cnc2c1c(=O)n(CCCCC(C)=O)c(=O)n2C	104	4	32*	0	-1
Fc1cccc(-c2ccc(C3[C@H]4CNC[C@@H]3N4Cc3ccccc3F)cc2)c1 (stereo not given in full)	nt	63	nt	nt	nt
C[C@H](CO)N1C[C@H](C)[C@@H](CN(C)Cc2ccncc2)Oc2c(NC(=O)Cn3cnnn3)cccc2C1=O	nt	6	nt	nt	nt
O=C(O)/C=C/C(=O)Nc1ccc2c(c1)C(=O)c1ccccc1C2=O	94	0	-8	48*	2
O=C(Nc1cccc(C(F)(F)F)c1)C1Cc2c(-c3cccc(F)c3)ccnc2O1 (stereo not given)	93	nt	30*	nt	-2
Cc1noc(C)c1NC(=O)Nc1ccc2c(c1)CC(=O)N([C@@H](C)CO)C[C@H](C)[C@H](CN(C)S(=O)(=O)c1ccc(Cl)cc1)O2	nt	13	nt	1	nt
NC(=O)c1sc2nc(-c3ccccc3)ccc2c1N	135	5	-124	18	-1
COc1ccc(/C=N\NC(=O)c2ccccc2F)cc1COc1ccc(F)cc1F	107	-4	6	-1	0
Cc1ccc(OC(C)C(=O)Nc2ccccc2C(=O)N2CCN(C)CC2)cc1 (stereo not given)	96	28	20*	-3	0
Cc1ccccc1Nc1cc(=O)oc2ccccc12	105	nt	22*	1	-1
CC(=N)c1c(O)cc(C)oc1=O	94	nt	19*	-5	-2
CCOC(=O)c1c(C)[nH]c(C(=O)N/N=C/c2ccc(Br)cc2)c1C	74*	0	-8	-3	2
CCOC(=O)CS(=O)(=O)c1nc(-c2ccccc2)cc(C(F)(F)F)n1	92	nt	-6	6	-1
C[C@H]1CN([C@@H](C)CO)C(=O)CCCn2nncc2CO[C@@H]1CN(C)S(=O)(=O)c1ccc(Oc2ccccc2)cc1	nt	-6	nt	nt	nt
CCO[C@H]1OC(C(=O)Nc2ccccc2)=C[C@@H](c2coc3ccccc3c2=O)[C@@H]1CCCO	99	-39	8	-9	1
COc1ccc2nc(NN=C(C)c3ccccn3)cc(C)c2c1	95	nt	-1	70*	-4
C[C@@H]1CCCCO[C@H](CN(C)C(=O)c2ccncc2)[C@@H](C)CN([C@H](C)CO)C(=O)c2cc(NC(=O)NC3CCCCC3)ccc2O1	nt	9	nt	-14	nt
COc1ccc(NC(=O)N[C@@H]2CC[C@H](CC(=O)NC3CCCCC3)O[C@H]2CO)cc1	nt	-8	nt	10	nt
CC(C)[C@H]1COCc2cn(nn2)CCCCC(=O)N1	nt	-2	nt	nt	nt
C/C=C/c1ccc([C@@H]2[C@@H](CO)N(Cc3nccs3)C23CN(CC2CCCC2)C3)cc1	nt	2	nt	nt	nt
COC(=O)c1sc2ccccc2c1NC(=O)c1cccs1	96	58*	10	-3	0
N/C(CSc1ccc(Cl)cc1)=N\S(=O)(=O)c1ccc(Cl)cc1	96	17	29*	-8	-1
